# Screens deposited in PubChem BioAssay by The Scripps Research Institute Molecular Screening Center.
# A selection: hits, their analogues and other compounds. The true share with any hit is near 3.5%.
# GPR151 ag – activators of human GPR151 | PathHunter beta-arrestin GPR151 cells, luminescence | AID 1508602 | activation, % at 11.2 µM | Q8TDV0 | 1% of 650,000 active; in the data active = activation above about 4.9%;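 note: 0% = median of compound wells and 100% = cells with positive control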
# Target sequence (Q8TDV0 whole entry, looked up): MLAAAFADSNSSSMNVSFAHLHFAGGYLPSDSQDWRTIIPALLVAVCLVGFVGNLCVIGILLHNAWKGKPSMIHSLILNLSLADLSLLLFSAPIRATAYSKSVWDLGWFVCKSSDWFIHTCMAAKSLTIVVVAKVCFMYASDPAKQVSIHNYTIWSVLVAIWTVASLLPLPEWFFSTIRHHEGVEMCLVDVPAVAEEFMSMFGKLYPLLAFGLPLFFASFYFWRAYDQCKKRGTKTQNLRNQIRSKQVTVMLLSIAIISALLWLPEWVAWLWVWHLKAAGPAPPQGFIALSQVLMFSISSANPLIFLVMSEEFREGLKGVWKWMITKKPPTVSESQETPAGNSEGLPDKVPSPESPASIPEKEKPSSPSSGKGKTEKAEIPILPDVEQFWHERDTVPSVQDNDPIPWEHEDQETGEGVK
# TEAD-YAP block – TEAD-YAP interaction inhibition. HEK-TIYL cells, TEAD-Gal4/YAP UAS-luciferase luminescence. 1.4% of 640,000 active. inhibition, % at 9.12 µM. AID 1259422; in the data active = inhibition above about 32%;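 note: 0% = median of test compound wells and 100% = reference inhibitor wells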
# FBW7 activator – human FBW7 E3 ligase activation, primary screen; AID 1259310; 0.13% of 650,000 active; normalized activity (activation), % at 26.1 µM; AlphaScreen FBW7–phospho-cyclin E peptide binding, activator screen; Q969H0; in the data active = normalized activity above about 1.9%;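 note: purified mutant Fbw7 with reduced substrate affinity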
# MITF inh – human MITF inhibition, primary screen; O75030; AlphaScreen MITF homodimerization, bead proximity signal; inhibition, % at 2.6 µM; 0.91% of 650,000 active; AID 1259374; in the data active = inhibition above about 50%;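 note: 0% = vehicle wells with protein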
# MITF confirm – confirmation of human MITF inhibitors; shares compounds with MITF inh; AlphaScreen MITF homodimerization, biotin/His-MITF beads; inhibition, % at 2.6 µM; 16% of 4,700 active;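 active = inhibition above a cutoff derived from the DMSO control wells, cut at about 28% in these data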;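 note: 0% = MITF dimer wells with DMSO only; inhibitors lower the bead chemiluminescence by keeping MITF from dimerizing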
# AS interf ctr – optically interferes with AlphaScreen signal; shares compounds with MITF inh; inhibition, % at 2.6 µM; 7.6% of 4,700 active; LysRS AlphaScreen counterscreen, signal interference, triplicate;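 active = inhibition above a cutoff derived from the DMSO control wells, cut at about 30% in these data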
# Active calls of the source: *; x = no result shown.
SMILES,GPR151 ag,TEAD-YAP block,FBW7 activator,MITF inh,MITF confirm,AS interf ctr
CCCCn1c(=O)c(C(=O)NC(C)C)c(O)c2ccccc21,-1.0,-0.9,0.1,-8.4,x,x
Fc1cccc(CCNCc2ccccn2)c1,0.3,-8.3,-1.1,62.0*,-5.3,5.5
CCOc1ccc(N2C(=O)/C(=C/c3ccc(C)o3)C(=O)NC2=S)cc1,1.3,-0.7,-0.2,13.7,x,x
CC1(C)CC(=O)c2sc(N[N+](=O)[O-])nc2C1,-0.1,-13.1,0.5,84.5*,-0.9,-3.9
Cc1c(C)n(C)c2cc3c(C(F)(F)F)cc(=O)n(C)c3cc12,1.4,-7.0,0.0,-8.1,x,x
CN(C)C(=O)Oc1ccc2c(-c3cc4ccccc4oc3=O)cc(=O)oc2c1,-1.3,-2.2,0.1,-8.6,x,x
O=C1NC(=O)N(c2ccc(Cl)cc2)C(=O)/C1=C/c1ccc([N+](=O)[O-])o1,0.3,12.6,-0.1,43.3,x,x
COc1ccc(CN2CCN(C)CC2)cc1Br,1.5,6.6,0.9,72.8*,3.2,10.2
CCn1c(O)c(C(c2ccccn2)c2c(O)n(CC)c(=S)[nH]c2=O)c(=O)[nH]c1=S,1.2,5.2,-0.3,53.6*,19.8,56.2*
COc1ccc(OC)c(CN2CCN(C(=O)COc3ccc(Br)cc3)CC2)c1,2.5,-0.7,0.0,79.9*,-13.1,-1.6
CCC(C)N1CCN(C(=O)COc2cccc(C)c2)CC1 (configuration not stated),1.7,-10.1,-0.2,44.0,x,x
O=C(c1ccncc1)N1CCN(C2C3CC4CC(C3)CC2C4)CC1 (configuration not stated),1.1,11.4,0.2,75.6*,-3.0,-2.6
CCN1CCN(C(=O)COc2cccc(Br)c2)CC1,1.7,-8.3,0.0,-8.2,x,x
Cc1ccc(N2C(=O)CC(=O)NC2=O)cc1,-0.9,-1.2,-0.1,82.5*,-2.5,3.9
OCCN1CCN(Cc2ccc(Br)cc2)CC1,1.1,6.5,0.0,66.5*,-3.3,3.2
Cc1ccc(-n2c(/C=C/c3cccc(Br)c3)nc3ccccc3c2=O)cc1C,2.8,5.2,0.1,-15.4,x,x
Clc1ccc(CN2CCNCC2)cc1,0.0,-10.9,0.1,14.9,x,x
C1CCC(N2CCN(C3CC4CCC3C4)CC2)C1 (configuration not stated),0.8,-4.0,0.3,67.2*,-2.2,0.9
COc1ccc(OCC#CCN2CCNCC2)cc1,-1.3,-5.6,-0.2,59.3*,-10.4,-5.1
Cc1cc(C)[n+](-c2ccccc2)c2[nH]c(=O)[nH]c(=O)c12,1.8,-5.1,0.9,8.1,x,x
Cc1ccccc1CN1CCN(Cc2ccccc2[N+](=O)[O-])CC1,0.2,-7.0,-0.3,60.8*,2.4,-2.8
CCC(COC(=O)NC)NC(=O)Oc1cccc(C)c1 (configuration not stated),-1.3,4.8,-0.1,3.0,x,x
CN1CCN(Cc2ccc(N(C)C)cc2)CC1,0.7,-5.9,-0.4,-39.8,x,x
COc1ccc(CN2CCN(Cc3ccc(Br)cc3)CC2)cc1,-0.5,9.3,-0.2,85.0*,-1.8,13.9
CCc1ccc(CN2CCN(Cc3ccccc3Cl)CC2)cc1,-0.3,-2.8,-0.3,67.6*,4.8,17.6
SMILES,GPR151 ag,TEAD-YAP block,FBW7 activator,MITF inh,MITF confirm,AS interf ctr
CCc1ccc(CN2CCN(C(=O)Cc3ccccc3)CC2)cc1,0.5,10.5,0.1,33.0,x,x
CCC(C)N1CCN(Cc2ccccc2[N+](=O)[O-])CC1 (configuration not stated),1.0,7.3,-0.1,74.4*,13.5,-13.6
Cc1nn(C)cc1CN1CCC(n2c(C)nc3cc(C(F)(F)F)ccc32)CC1,1.0,-0.3,-0.1,-8.2,x,x
COc1cccc(CN2CCN(Cc3cccc(C)c3)CC2)c1,0.2,-4.9,-0.2,74.4*,3.4,1.2
CCN1CCN(Cc2cccc([N+](=O)[O-])c2)CC1,0.1,-1.7,-0.2,-10.9,x,x
O=[N+]([O-])c1ccc(N2CCCC2)c2ccccc12,0.6,3.1,-0.2,14.4,x,x
Cc1ccc(CN2CCN(Cc3ccccc3C)CC2)cc1,0.0,13.8,0.1,55.8*,-11.7,-4.8
CCOP(=O)(OCC)SCc1ccccc1,-0.8,-8.6,0.2,53.3*,2.5,8.6
O=[N+]([O-])c1ccccc1CN1CCN(Cc2ccc(F)cc2)CC1,0.3,-23.2,-0.1,67.9*,15.9,17.8
O=c1oc2ccccc2c(O)c1C(c1cncs1)c1c(O)c2ccccc2oc1=O,-0.4,-6.3,0.0,-22.1,x,x
